{"source": "PubChem BioAssay AID1578", "about": "(Sanford-Burnham Center for Chemical Genomics, 2009)", "note": "About 3,000 (1%) of roughly 290,000 compounds were called active. Many of the other results were omitted from the sample, so actives are more common in it than they were. A number with no mark means an inactive call. Cut-off read from the data, not from the text of the source: active = inhibition mostly above about 36% (no sharp cut-off); inactive = mostly below about 34%."}
{"assay": "inhibition of NOD1-driven NF-kB reporter – cell-based, luminescence, uHTS, primary screen (AID 1578);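 note: HEK-293T reporter cells stimulated with the NOD1 agonist gamma-tri-DAP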", "details": "NOD1-driven NF-kB luciferase reporter cells, at 4 µM, stronger effect = higher value"}
{"compound": "C/C(=N\\NC(=O)c1ccccn1)c1ccc(C(=O)O)s1", "inhibition": "6.8%"}
{"compound": "COc1ccc(COc2cc(-c3cccc(OC)c3)nc3ccc(NC(=O)c4cccnc4)cc23)cc1", "inhibition": "78.1% (active)"}
{"compound": "CCOC(=O)C1CCCN(C2=NC(=O)/C(=C/c3ccc(OC)cc3)S2)C1", "note": "(configuration not stated)", "inhibition": "-6.7%"}
{"compound": "CCn1c(=O)c([N+](=O)[O-])c(N2CCSCC2)c2ccccc21", "inhibition": "8.8%"}
{"compound": "COc1cccc(/C=C2\\SC(=S)N(CCCC(=O)Nc3cc(C)on3)C2=O)c1", "inhibition": "-22.5%"}
{"compound": "Cc1nn(Cc2ccc(C(=O)N3CCN(C(=O)c4ccco4)CC3)o2)c(C)c1[N+](=O)[O-]", "inhibition": "-22.1%"}
{"compound": "CCNC(=O)COC(=O)c1cc(-c2ccccc2)nn1-c1ccccc1", "inhibition": "-16.6%"}
{"compound": "O=C(CSc1nc2ccccc2s1)NNC(=S)Nc1ccc(Cl)cc1", "inhibition": "-14.3%"}
{"compound": "CSc1ccc(S(=O)(=O)N2CCC(C(=O)NCCN3CCOCC3)CC2)cc1", "inhibition": "-17.3%"}
{"compound": "N#C/C(=C(/O)c1ccc([N+](=O)[O-])o1)c1nc2ccccc2[nH]1", "inhibition": "-7.3%"}
{"compound": "Cc1ccc(N/N=C(\\C#N)C(=O)c2ccsc2)cc1", "inhibition": "-5.4%"}
{"compound": "CCCCS(=O)(=O)/C=C/[C@H]1[C@H](S(=O)(=O)CCCC)[C@H]2C=C[C@@H]1C2", "inhibition": "-23.6%"}
{"compound": "CC1=CN2C(=N)/C(=C/c3ccc(Sc4ccc(Cl)cc4)o3)C(=O)N=C2S1", "inhibition": "76.7% (active)"}
{"compound": "Cc1nc(-c2nc(-c3c(C(=O)NN)noc3C)cs2)cs1", "inhibition": "-35.9%"}
{"compound": "O=C(C1=NNCC1c1ccccc1)C1CO1", "note": "(configuration not stated)", "inhibition": "-5.4%"}
{"compound": "COc1ccc(C2/C(=C(/O)c3ccc(C)cc3)C(=O)C(=O)N2C)c(OC)c1", "note": "(configuration not stated)", "inhibition": "-29.5%"}
{"compound": "CC(=O)c1ccc(N2CCN(C(=O)C(=O)c3cn(CC(=O)N4CCCCCC4)c4ccccc34)CC2)cc1", "inhibition": "-25.9%"}
{"compound": "CCc1ccccc1NCC(=O)Nc1ccc(Cl)c(C(F)(F)F)c1", "inhibition": "-18.7%"}
{"compound": "Cc1ccccc1C(=O)N/N=C/c1ccc([N+](=O)[O-])s1", "inhibition": "11%"}
{"compound": "CCC(=O)Nc1nc2nc(-c3ccccc3)cc(=O)n2[nH]1", "inhibition": "0.3%"}
{"compound": "CCn1cc([N+](=O)[O-])c(C(=O)N2N=C(c3ccc4ccccc4c3)CC2c2ccccc2O)n1", "note": "(configuration not stated)", "inhibition": "-40.2%"}
{"compound": "Cc1csc(NC(=O)c2cc3c(s2)CCCCC3)n1", "inhibition": "73.7% (active)"}
{"compound": "C#CCOC(=O)CCCNc1ccc([N+](=O)[O-])cc1[N+](=O)[O-]", "inhibition": "-22.8%"}
{"compound": "COCCCn1c(SCc2ccc(OC)cc2)nc2cc(OC)c(OC)cc2c1=N", "inhibition": "-11.5%"}
{"compound": "COc1cccc(CC(=O)N2CCC(CCC(=O)Nc3cccc(OC)c3)CC2)c1", "inhibition": "-3.8%"}
{"compound": "CCOC(=O)Cc1nn(C(C)C)c(=O)c2ccccc12", "inhibition": "-21.4%"}
{"compound": "COc1ccc(N(CC(=O)Nc2cc([N+](=O)[O-])ccc2C)S(C)(=O)=O)cc1OC", "inhibition": "1.1%"}
{"compound": "O=C(c1ccc(N2CCCC2=O)cc1)N1CCN(c2ccc(Cl)cc2)CC1", "inhibition": "-4.5%"}
{"compound": "CC(C)(C)C1CCC(=O)N(CCSc2ccccc2)CC1", "note": "(configuration not stated)", "inhibition": "-65%"}
{"compound": "COCCn1c(C)cc(C2=NNC(=Nc3ccccc3)SC2)c1C", "inhibition": "-63.4%"}
{"compound": "Cc1nc(C)n(CCNC(=O)c2ccco2)n1", "inhibition": "-15.3%"}
{"compound": "Cc1ccc(S(=O)(=O)CC(=O)c2ccccc2)cc1", "inhibition": "-10%"}
{"compound": "CCc1ccc(OCC(=O)NNC(=O)c2nn(CC)c(=O)c3ccccc23)cc1", "inhibition": "-23.6%"}
{"compound": "c1cc2[nH]snc2c2nc(C3CC3)nc12", "inhibition": "63.2% (active)"}
{"compound": "O=C(Nc1nnc(-c2ccccc2)o1)C1CCCCC1", "inhibition": "-11.8%"}
{"compound": "COc1cc(/C=C2\\CCOC2=O)cc(OC)c1OC", "inhibition": "-9.9%"}
{"compound": "Cn1c(CNC(=O)CCNC(=O)c2cccc(F)c2)cc(=O)n(C)c1=O", "inhibition": "-2.9%"}
{"compound": "O=[N+]([O-])C(=c1ccc2c(c1)N1C3=C(CCCC3)CC3CCCCC31N=2)[N+](=O)[O-]", "note": "(configuration not stated)", "inhibition": "0.7%"}
{"compound": "N#CC(=C1N=c2ccccc2=N1)c1c(O)[nH]c2ccccc12", "inhibition": "20%"}
{"compound": "CC1CCc2c(sc(NC(=O)c3ccco3)c2C(=O)O)C1", "note": "(configuration not stated)", "inhibition": "14.4%"}
{"compound": "CCn1c(SCC(=O)N2CCc3ccccc3C2)nc2sc(C)c(C)c2c1=O", "inhibition": "20.4%"}
{"compound": "COC(=O)c1ccc(-n2cncn2)c([N+](=O)[O-])c1", "inhibition": "-23.5%"}
{"compound": "COc1cccc(C(=O)Nc2nnc(S(=O)(=O)N(C)Cc3ccc(F)cc3)s2)c1", "inhibition": "16.8%"}
{"compound": "CCOc1ccc(C(=O)COC(=O)CC)cc1", "inhibition": "-16%"}
{"compound": "COc1ccc(-c2c(-c3cc(OC)c(OC)c(OC)c3)noc2C)cn1", "inhibition": "-8.6%"}
{"compound": "Nc1nc(-c2ccccc2)c(C(=O)Nc2ccccc2)s1", "inhibition": "-28.9%"}
{"compound": "CCC(C)NC(=O)Nc1ccc(Br)cc1", "note": "(configuration not stated)", "inhibition": "-16%"}
{"compound": "CCOC(=O)C1CCCN(Cc2cn[nH]c2-c2ccc(F)cc2F)C1", "note": "(configuration not stated)", "inhibition": "-31.8%"}
{"compound": "Cc1oc(-c2ccc3c(c2)OCCO3)cc1C(=O)NCC(=O)O", "inhibition": "-22.5%"}
{"compound": "CCOC(=O)N1CCN(C(=O)c2ccc(Cn3c(=S)[nH]c4cc(OCC)c(OCC)cc4c3=O)cc2)CC1", "inhibition": "19.9%"}
{"compound": "CC(=O)c1c(C)[nH]c(C(=O)Nc2nc(-c3ccc(Cl)cc3)cs2)c1C", "inhibition": "66.1%"}
{"compound": "O=C1CN(C(=O)NCC(=O)N[C@H](Cc2ccccc2)C(=O)O)c2ccccc2N1", "inhibition": "-34.2%"}
{"compound": "CCOC(=O)Cc1c(C)nc2c(-c3ccccc3)c[nH]n2c1=O", "inhibition": "-6.6%"}
{"compound": "Cc1cccc(N=Nc2ccc(O)c3ncccc23)c1", "inhibition": "108% (active)"}
{"compound": "COc1cc(OC)cc(OCC(O)Cn2cnc(-c3ccccc3)c2)c1", "note": "(configuration not stated)", "inhibition": "-19.2%"}
{"compound": "Nc1ccc(-c2nc3cc([N+](=O)[O-])ccc3o2)cc1", "inhibition": "-15.4%"}
{"compound": "COCc1c(C(=O)OCC(=O)c2c(N)n(CC(C)C)c(=O)n(C)c2=O)oc2ccccc12", "inhibition": "32%"}
{"compound": "COc1cc(/C=N/Nc2cccc3cccnc23)cc(OC)c1O", "inhibition": "50.8% (active)"}
{"compound": "O=S(=O)(c1ccccc1)c1ncc(C(F)(F)F)cc1O", "inhibition": "-25.1%"}
{"compound": "O=C(NC1CCCCCC1)c1cc(S(=O)(=O)N2CCCCC2)ccc1N1CCOCC1", "inhibition": "-7.1%"}
{"compound": "CC(C)Nc1nnc(SCC(=O)Nc2ccc3c(c2)C(=O)c2ccccc2C3=O)s1", "inhibition": "83.7% (active)"}
{"compound": "O=C(/C=C\\Nc1ccc2c(c1)OCO2)c1ccc2c(c1)OCO2", "inhibition": "-48.7%"}
